Assay results reported in ChEMBL document CHEMBL5598561, “ASAP - In vitro binding kinetics” (2024).

Molecular target: Nonstructural protein 3 (Zika virus) (UniProt A0A024AXB9)
Details: PRVABC59, Concentration 10.0 uM

Nonstructural protein 3 (Zika virus), sequence (A0A024AXB9 as listed by the source): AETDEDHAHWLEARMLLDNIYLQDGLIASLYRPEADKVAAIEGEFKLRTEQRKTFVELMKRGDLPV

SMILES: CC(C)(C)c1ccc(Cl)cc1C(=O)Nc1ccc2c(c1)CNC2
- pKD (Immobilization level 10000.0 pg/mm2, Rmax 29.0 pg/mm2, ka 451041.562 M-1s-1, kd 5.162 1/s): 4.94
- pKD (Immobilization level 12000.0 pg/mm2, Rmax 32.0 pg/mm2, ka 233803.873 M-1s-1, kd 2.593 1/s): 4.96
- pKD (Immobilization level 13000.0 pg/mm2, Rmax 24.0 pg/mm2, ka 278548.314 M-1s-1, kd 2.759 1/s): 5

SMILES: CCOCCCN1Cc2ccc(NC(=O)c3cc(Cl)cc4[nH]ncc34)cc2C1
- pKD (Immobilization level 3900.0 pg/mm2, Rmax 34.0 pg/mm2, ka 194403.459 M-1s-1, kd 4.353 1/s): 4.65
- pKD (Immobilization level 4900.0 pg/mm2, Rmax 26.0 pg/mm2, ka 190862.396 M-1s-1, kd 2.393 1/s): 4.9
- pKD (Immobilization level 5500.0 pg/mm2, Rmax 37.0 pg/mm2, ka 197216.313 M-1s-1, kd 2.701 1/s): 4.86

SMILES: Cn1cc2cc(Cl)cc(C(=O)Nc3ccc4c(c3)CNC4)c2n1
- pKD (Immobilization level 10000.0 pg/mm2, Rmax 16.0 pg/mm2, ka 983801.201 M-1s-1, kd 0.863 1/s): 6.06
- pKD (Immobilization level 12000.0 pg/mm2, Rmax 34.0 pg/mm2, ka 627028.403 M-1s-1, kd 0.493 1/s): 6.1
- pKD (Immobilization level 13000.0 pg/mm2, Rmax 25.0 pg/mm2, ka 951140.583 M-1s-1, kd 0.688 1/s): 6.14

SMILES: O=C(Nc1ccc2c(c1)CNC2)c1cc(Cl)cc2ccncc12
- pKD (Immobilization level 10000.0 pg/mm2, Rmax 18.0 pg/mm2, ka 555072.266 M-1s-1, kd 0.336 1/s): 6.22
- pKD (Immobilization level 12000.0 pg/mm2, Rmax 46.0 pg/mm2, ka 241038.936 M-1s-1, kd 0.226 1/s): 6.03
- pKD (Immobilization level 13000.0 pg/mm2, Rmax 30.0 pg/mm2, ka 431290.6 M-1s-1, kd 0.289 1/s): 6.17

SMILES: O=C(Nc1cnc2c(c1)CNCC2)c1cc(Cl)cc2[nH]ncc12
- pKD (Immobilization level 10000.0 pg/mm2, Rmax 20.0 pg/mm2, ka 1026935.718 M-1s-1, kd 0.802 1/s): 6.11
- pKD (Immobilization level 12000.0 pg/mm2, Rmax 35.0 pg/mm2, ka 607851.885 M-1s-1, kd 0.465 1/s): 6.12
- pKD (Immobilization level 13000.0 pg/mm2, Rmax 25.0 pg/mm2, ka 909514.232 M-1s-1, kd 0.608 1/s): 6.17

SMILES: O=C(Nc1ccc(C2CNC2)cc1)c1cc(Cl)cc2[nH]ncc12
- pKD (Immobilization level 10000.0 pg/mm2, Rmax 37.0 pg/mm2, ka 291088.891 M-1s-1, kd 2.184 1/s): 5.12
- pKD (Immobilization level 12000.0 pg/mm2, Rmax 69.0 pg/mm2, ka 224213.878 M-1s-1, kd 1.69 1/s): 5.12
- pKD (Immobilization level 13000.0 pg/mm2, Rmax 34.0 pg/mm2, ka 337518.302 M-1s-1, kd 1.709 1/s): 5.3

SMILES: O=C(Nc1ccc2c(c1)CNC2)c1cc(=O)[nH]c2c(F)cccc12
- pKD (Immobilization level 4900.0 pg/mm2, Rmax 18.0 pg/mm2, ka 230791.194 M-1s-1, kd 7.379 1/s): 4.5
- pKD (Immobilization level 5500.0 pg/mm2, Rmax 21.0 pg/mm2, ka 297955.59 M-1s-1, kd 8.334 1/s): 4.55

SMILES: O=C(Nc1ccc2c(c1)CNC2)c1cccc(-c2cnco2)c1
- pKD (Immobilization level 12000.0 pg/mm2, Rmax 4.0 pg/mm2, ka 566629.865 M-1s-1, kd 1.936 1/s): 5.47

SMILES: CCS(=O)(=O)c1ccc(Cl)cc1C(=O)Nc1ccc2c(c1)CNC2
- pKD (Immobilization level 12000.0 pg/mm2, Rmax 28.0 pg/mm2, ka 273415.174 M-1s-1, kd 3.732 1/s): 4.87

SMILES: NCc1cc(NC(=O)c2cc(Cl)cc(NC(=O)OCc3ccccc3)c2)cc(C2=CC[C@H](C(=O)O)C2)c1
- pKD (Immobilization level 5500.0 pg/mm2, Rmax 9.0 pg/mm2, ka 171424.656 M-1s-1, kd 2.389 1/s): 4.86

SMILES: O=C1Cc2c(cccc2C(=O)Nc2ccc3c(c2)CNC3)N1
- pKD (Immobilization level 3900.0 pg/mm2, Rmax 48.0 pg/mm2, ka 37165.995 M-1s-1, kd 0.04 1/s): 5.97
- pKD (Immobilization level 5500.0 pg/mm2, Rmax 106.0 pg/mm2, ka 18457.516 M-1s-1, kd 0.041 1/s): 5.65

SMILES: O=C(Nc1ccc2c(c1)CNC2)c1cc(Cl)cc(-n2cccc2)c1
- pKD (Immobilization level 10000.0 pg/mm2, Rmax 42.0 pg/mm2, ka 59822.118 M-1s-1, kd 0.636 1/s): 4.97
- pKD (Immobilization level 12000.0 pg/mm2, Rmax 78.0 pg/mm2, ka 29884.208 M-1s-1, kd 0.167 1/s): 5.25
- pKD (Immobilization level 13000.0 pg/mm2, Rmax 57.0 pg/mm2, ka 51449.064 M-1s-1, kd 0.399 1/s): 5.11

SMILES: CC(C)c1ccc(Cl)cc1C(=O)Nc1ccc2c(c1)CNC2
- pKD (Immobilization level 10000.0 pg/mm2, Rmax 50.0 pg/mm2, ka 207835.98 M-1s-1, kd 5.69 1/s): 4.56
- pKD (Immobilization level 12000.0 pg/mm2, Rmax 40.0 pg/mm2, ka 170668.879 M-1s-1, kd 3.145 1/s): 4.74
- pKD (Immobilization level 13000.0 pg/mm2, Rmax 24.0 pg/mm2, ka 212611.498 M-1s-1, kd 2.587 1/s): 4.92

SMILES: O=C(Nc1ccc2c(c1)CNC2)c1ccccc1-n1cccc1
- pKD (Immobilization level 5500.0 pg/mm2, Rmax 27.0 pg/mm2, ka 207569.847 M-1s-1, kd 8.279 1/s): 4.4

SMILES: O=C(NC1CCOCC1)[C@H](Nc1ccc2c(c1)CNC2)c1cc(Cl)cc(C2CC2)c1
- pKD (Immobilization level 10000.0 pg/mm2, Rmax 26.0 pg/mm2, ka 616891.885 M-1s-1, kd 0.14 1/s): 6.64
- pKD (Immobilization level 12000.0 pg/mm2, Rmax 48.0 pg/mm2, ka 284907.141 M-1s-1, kd 0.112 1/s): 6.4
- pKD (Immobilization level 13000.0 pg/mm2, Rmax 35.0 pg/mm2, ka 474880.78 M-1s-1, kd 0.123 1/s): 6.59

SMILES: CC(C)c1nc2c(C(=O)Nc3ccc4c(c3)CNC4)cc(Br)cc2[nH]1
- pKD (Immobilization level 10000.0 pg/mm2, Rmax 28.0 pg/mm2, ka 451108.713 M-1s-1, kd 0.396 1/s): 6.06
- pKD (Immobilization level 12000.0 pg/mm2, Rmax 37.0 pg/mm2, ka 197303.267 M-1s-1, kd 0.307 1/s): 5.81
- pKD (Immobilization level 13000.0 pg/mm2, Rmax 31.0 pg/mm2, ka 315714.539 M-1s-1, kd 0.366 1/s): 5.94

SMILES: Clc1cc(CNc2ccc3c(c2)CNC3)c2cn[nH]c2c1
- pKD (Immobilization level 10000.0 pg/mm2, Rmax 2.0 pg/mm2, ka 219034.03 M-1s-1, kd 0.842 1/s): 5.42
- pKD (Immobilization level 12000.0 pg/mm2, Rmax 10.0 pg/mm2, ka 126196.485 M-1s-1, kd 1.272 1/s): 5
- pKD (Immobilization level 13000.0 pg/mm2, ka 206129.831 M-1s-1, kd 1.048 1/s): 5.29

SMILES: O=C(Nc1ccc2c(c1)CNC2)c1cc(Br)cc2[nH]c(-c3ccccc3)nc12
- pKD (Immobilization level 10000.0 pg/mm2, Rmax 3.0 pg/mm2, ka 184994.652 M-1s-1, kd 0.296 1/s): 5.79
- pKD (Immobilization level 12000.0 pg/mm2, Rmax 13.0 pg/mm2, ka 22744.722 M-1s-1, kd 0.309 1/s): 4.87
- pKD (Immobilization level 13000.0 pg/mm2, ka 103523.991 M-1s-1, kd 0.302 1/s): 5.54

SMILES: CCCN1C(=O)[C@](C#N)(Nc2ccc3c(c2)CNC3)c2ccccc21
- pKD (Immobilization level 3900.0 pg/mm2, Rmax 21.0 pg/mm2, ka 159960.868 M-1s-1, kd 3.775 1/s): 4.63
- pKD (Immobilization level 5500.0 pg/mm2, Rmax 21.0 pg/mm2, ka 193790.134 M-1s-1, kd 2.393 1/s): 4.91
- pKD (Immobilization level 12000.0 pg/mm2, Rmax 14.0 pg/mm2, ka 179346.718 M-1s-1, kd 2.44 1/s): 4.87

SMILES: O=C(Nc1ccc2c(c1)CNC2)c1cc(Cl)ccc1-n1ccnc1
- pKD (Immobilization level 10000.0 pg/mm2, Rmax 38.0 pg/mm2, ka 298408.653 M-1s-1, kd 1.639 1/s): 5.26
- pKD (Immobilization level 12000.0 pg/mm2, Rmax 63.0 pg/mm2, ka 203693.474 M-1s-1, kd 1.266 1/s): 5.21
- pKD (Immobilization level 13000.0 pg/mm2, Rmax 40.0 pg/mm2, ka 299200.161 M-1s-1, kd 1.542 1/s): 5.29
